This passage reports Potency results from PubChem BioAssay AID588856 (National Center for Advancing Translational Sciences (NCATS), 2011).

“And” between values parts separate entries of the source, which are not always exact repeats. Identical values can stand only once. In all, about 410,000 compounds went through this assay and about 3,100 (0.76%) were called active. Calls follow the shape of the dose curve; as a rule, active = well fitted cell-killing curve with a large enough effect; inactive = no such curve, though single readings can be large or run the other way. Shown is part of a subset that was picked to be rich in actives. Entries that show only a call come without a potency. More than one record can exist for a structure, and the calls need not agree.
Potency is read from the fitted curve at half-maximal effect.

This test in a line: qHTS for Inhibitors of TGF-b: Cytotox Counterscreen. The settings on record: HepG2 CAGA-GFP viability, ATP luminescence, 18 h; series mostly up to 46.1 µM. The essentials:
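CellTiter-Glo luminescence gave cytotoxicity after 18 hours at 37 degrees C. The cells were HepG2 CAGA-GFP in 1% FBS DMEM, stimulated with 500 pg/mL TGF-beta after compound addition. %Activity was normalised to no-cell wells (complete cell-killing) and DMSO (no toxicity), and curves were fitted and classified.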
(In general: In qHTS, concentration-response curves come from the screen itself.)
As for `CC(Nc1nc(C(F)(F)F)nc2ccccc12)c1cccs1` (configuration not stated), the Potency is 22.4 µM (active). `O=C(Nc1ccc(S(=O)(=O)N2CCC(c3nc4ccccc4s3)CC2)cc1)c1ccccc1F`: the Potency entry is “inactive”. Take `COc1ccc(-c2nnc(SC(=O)N3c4ccccc4Sc4ccccc43)o2)cc1`: the Potency was 11.2 µM (active). On to `O=[N+]([O-])c1ccc(/C=C/c2ccc3cccnc3c2)cc1`, for which the Potency result is “inactive”.

In the case of `Cn1nnnc1SCc1cc(=O)[nH]c2ccccc12`, the Potency result is “inactive”. For the compound `CCc1nnc(NC(=O)CCN(c2ccc(C)cc2)S(=O)(=O)c2ccccc2)s1`, the Potency entry was “inactive”. Regarding `COc1cccc(NC(=O)CSc2cc(=O)n(C)c3ccc(Cl)cc23)c1`, the Potency entry is “inactive”.

In the case of `Cc1nc2c(OCc3ccc(Cl)cc3)cccn2c1N(C)Cc1cccs1`, the Potency result is “inactive”. For the compound `CCn1c(SCC(=O)N/N=C/C=C/c2ccccc2[N+](=O)[O-])nnc1-c1ccccc1`, the Potency result is “inactive”. In the case of `CCOC(=O)c1scc(-c2ccccc2)c1S(=O)(=O)Nc1ccccc1F`, the Potency entry is “inactive”. Take `O=C(CC1NCCc2ccccc21)Nc1cccc(Cl)c1` (configuration not stated): the Potency result is “inactive”. `CCc1ccc(CNC(=O)C2CCN(c3nnc(C)c4c(C)n(-c5ccc(C)cc5)nc34)CC2)cc1`: the Potency entry was “inactive”. Regarding `O=C(Cn1c(=O)n(-c2ccc(F)cc2)c(=O)c2sccc21)Nc1cccc(C(F)(F)F)c1`, the Potency entry was “inactive”.

With `Cc1cc(C)cc(OC(C)C(=O)Nc2nc3c(s2)CCCC3)c1` (configuration not stated), the Potency entry was “inactive”. Consider `C/C=C/NNC(=O)Cc1ccc(OC)cc1`, for which the Potency result was “inactive”. For the compound `CCCn1c(=N)n(CC(O)COc2ccccc2OC)c2ccccc21` (configuration not stated), the Potency result is “inactive”.

Regarding `CCC(C)CN1CCC(CO)(Cc2ccccc2Cl)CC1` (configuration not stated), the Potency result was “inactive”. As to `COc1ccc(-c2nc3sc(CCNC(=O)C(C)(C)C)c(C)n3n2)cc1`, the Potency entry is “inactive”. For the compound `Cc1ccc2c(=O)c(C(=O)c3cccc(Cl)c3)cn(CC(=O)NCc3ccccc3)c2n1`, the Potency entry was “inactive”. Consider `Cc1ccc(/C=N/NC(=O)COc2ccccc2-c2ccccc2)cc1`, for which the Potency was 10 µM (active). The same measure for `Cc1onc(-c2ccc(F)cc2F)c1C(=O)Nc1cccc(C(F)(F)F)c1`: “inactive”. Take `CCCCCCCNc1ccc(/C=C/c2ccnc3ccccc23)cc1`: the Potency entry was “inactive”.

On to `N#Cc1cc2[nH]c(=O)c(=O)[nH]c2cc1[N+](=O)[O-]`, for which the Potency entry is “inactive”. With `COc1ccc(C(CCN2CCOCC2)c2c(OC)cc(OC)c3c2OC(=O)CC3c2ccc(OC)cc2)cc1` (configuration not stated) the entry was “inactive”; with `CCc1ccc2nc(N(CCCN(C)C)C(=O)c3ccc4c(c3)OCCO4)sc2c1`, 11.2 µM (active); with `COc1cc(/C=C/C(=O)OCC(=O)Nc2cccc(Oc3ccccc3)c2)ccc1O`, “inactive”. As for `CCN1/C(=C\c2ccc3ccccc3[n+]2CC)Sc2cc(C)ccc21`, the Potency is 11.2 µM (active). With `COc1ccc(Cc2nc3ccc(C(=O)NCc4ccc(OC)cc4OC)cc3o2)cc1` the entry was “inactive”. Turning to `CCc1ccc(C(=O)CC2(O)C(=O)N(CCc3ccccc3)c3ccc(Br)cc32)cc1` (configuration not stated), the Potency is 14.1 µM (active). For the compound `CCOC(=O)c1c(C)[nH]c(C)c1C(=O)COC(=O)/C=C/c1cccc([N+](=O)[O-])c1`, the Potency entry was “inactive”. With `COc1cc2nc(NCC(C)c3ccccc3)n3nc(-c4ccccc4)nc3c2cc1OC` (configuration not stated) the entry was “inactive”; with `CC(C)(CNC(=O)Cc1ccc(Cl)cc1Cl)N1CCOCC1`, “inactive”; with `CCCN(CCC)CCCNC(=O)Cn1ncc2c3ccccc3n(Cc3ccccc3)c2c1=O`, “inactive”. Take `O=C(CN1CCOc2ccccc21)N1CCC(Cc2ccccc2)CC1`: the Potency result is “inactive”. As to `O=C(c1ccco1)n1nc(-c2ccc(Cl)cc2)nc1NCc1ccccc1`, the Potency entry was “inactive”.

For `CCCOc1ccc(NC(=O)CC2C(=O)N(c3ccccc3)C(=O)N2Cc2ccco2)cc1` (configuration not stated), the Potency result was “inactive”. For `COc1cccc(CN(C)CC(O)COC(c2ccccc2)c2ccccc2C)c1` (configuration not stated), the Potency result is “inactive”. For the compound `CCC(C)c1ccc2oc(-c3ccc(NC(=O)c4cc5ccccc5o4)cc3)nc2c1` (configuration not stated), the Potency result is “inactive”. For `Cc1ccc(S(=O)(=O)N(CCCN(C)C)Cc2ccc3c(c2)OCO3)cc1`, the Potency entry is “inactive”. With `COc1ccc(CCNC(=O)c2cc(=O)c3c(C)cc(C)cc3o2)cc1OC` the entry was “inactive”; with `CC(C)(C)c1ccc(C(=O)Nc2ccc3c(c2)CCCN3C(=O)c2cccs2)cc1`, “inactive”; with `O=C(CSc1nc2ccc(Nc3nc(N4CCOCC4)nc(N4CCOCC4)n3)cc2s1)NCc1ccco1`, “inactive”. With `C(=Nc1ccc(/C=C/c2ccnc3ccccc23)cc1)Nc1ccc(/C=C/c2ccnc3ccccc23)cc1`, the Potency result was “inactive”. In the case of `Cc1ccc(Nc2ccccc2N)cc1`, the Potency entry was “inactive”. With `O=C(Nc1cccc2cccnc12)C(F)(F)F`, the Potency entry was “inactive”.

On to `c1ccc2[nH]c(-c3nc4ccccc4[nH]3)nc2c1`, for which the Potency is 10 µM (active).

For the compound `Cc1onc(C(=O)Nc2ccc3c(c2)OCO3)c1[N+](=O)[O-]`, the Potency entry was “inactive”. For `O=C(NCc1ccccc1)C1CCN(S(=O)(=O)c2ccc3[nH]c(=O)ccc3c2)CC1`, the Potency result is “inactive”. As to `COc1ccc2c(c1)c(=O)c(C(=O)c1ccccc1)cn2CC(=O)Nc1ccc2c(c1)OCCO2`, the Potency entry was “inactive”. In the case of `O=C1O/C(=C\c2ccc(O)cc2)C(O)=C1c1ccc(O)cc1`, the Potency entry was “inactive”. For the compound `O=C(NC1=CC(=O)c2ccccc2C1=O)c1ccccc1`, the Potency was 15.8 µM (active). `CC1CCCN(Cc2c(O)ccc3c(=O)c(Oc4ccc(C(C)(C)C)cc4)c(C(F)(F)F)oc23)C1` (configuration not stated): the Potency result was “inactive”.

For the compound `COc1ccc(C(=O)/C=C/c2cccnc2)c(OC)c1`, the Potency was 15.8 µM (active).

For the compound `COc1cc(OC)cc(C(=O)Nc2ccc3nc(Nc4cccc(C(F)(F)F)c4)cc(C)c3c2)c1`, the Potency entry is “inactive”.

On to `CCCc1nc2scc(-c3ccc(C)cc3)c2c(=O)n1N`, for which the Potency result is “inactive”.

As to `COc1ccc(N(CC(=O)N/N=C/c2cccs2)S(=O)(=O)c2ccc(OC)c(OC)c2)cc1`, the Potency entry was “inactive”.

Take `Cc1nnc2n1N=C(c1ccc3c(c1)NC(=O)CO3)CS2`: the Potency entry is “inactive”. As to `CCCCCCCCCCOC(=O)Cn1c(COc2cccc(OC)c2)[n+](C)c2ccccc21`, the Potency is 20 µM (active). With `CCOCCn1ccc2c(OCC(=O)NCc3ccc(C)cc3)cccc2c1=O`, the Potency result was “inactive”. `CN(C)c1ccc(/C=C/C=C/c2ccnc3ccccc23)cc1`: the Potency result is “inactive”. `CCOc1ccc(N(Cc2ccccc2)C(=O)c2nc(SCC)ncc2Cl)cc1`: the Potency result is “inactive”.

Consider `Cc1ccc(Cn2c(CCCNC(=O)C3CCCCC3)nc3ccccc32)cc1`, for which the Potency entry was “inactive”. For the compound `CCC(C)N(c1ccc(/C=C/c2ccnc3ccccc23)cc1)C(C)CC` (configuration not stated), the Potency entry is “inactive”. Take `COc1cc(/C=C/C(=O)O)cc(S(=O)(=O)Nc2ccccc2SC)c1OC`: the Potency entry is “inactive”. For the compound `Cc1ccc(NC(=O)c2nc(S(=O)(=O)Cc3cccc(C)c3)ncc2Cl)cc1`, the Potency was 7.08 µM (active). For `O=c1cc2nc(-c3ccccc3)nc(SCCOc3ccc(Cl)cc3)n2[nH]1`, the Potency entry is “inactive”. As to `O=C(Nc1ccc2c(c1)OCCO2)C(C1CC1)N1CCC(Cc2ccccc2)CC1` (configuration not stated), the Potency was 15.8 µM (active). On to `COc1ccc(NC(=O)CSc2nccn2C2CCCC2)cc1OC`, for which the Potency result is “inactive”. Turning to `O=C(CN(Cc1ccccc1)C(=O)c1ccc2c(c1)OCCO2)NCc1ccc2c(c1)OCO2`, the Potency result was “inactive”.

In the case of `CN(NC(=O)c1ccccc1F)c1nc(C(F)(F)F)nc2ccccc12`, the Potency entry was “inactive”.

Take `Cc1ccc2nc(N3CCN(c4cccc(Cl)c4)CC3)c3nnnn3c2c1`: the Potency result is “inactive”.

With `COc1ccccc1-c1noc(-c2ccc(NCc3ccccc3)c([N+](=O)[O-])c2)n1`, the Potency result was “inactive”. Regarding `CCC(=O)N1CCc2cc(Br)cc(S(=O)(=O)CCC(=O)NCCc3ccc(OC)c(OC)c3)c21`, the Potency result is “inactive”. For the compound `CCC1CCCCN1CCCNC(=O)c1cc2c(Cl)nc3ccccc3c2s1` (configuration not stated), the Potency result is “inactive and 12.6 µM (active)”. The same measure for `COc1cc(OC)c2c(c1C(CCN1CCCCC1)c1ccc(N(C)C)cc1)OC(=O)CC2c1ccc(N(C)C)cc1` (configuration not stated): “inactive”; for `Fc1ccc(-c2nc(Nc3cccc(Cl)c3)nc3c2COc2ccccc2-3)cc1`: “inactive”. As for `Cc1c(C)n(Cc2ccc(Cl)cc2)c2ccc(C(=O)N3CCN(c4ccccc4F)CC3)cc12`, the Potency result was “inactive”. The same measure for `O=C(/C=C/Sc1ncn[nH]1)c1ccc(Cl)cc1`: 12.6 µM (active); for `O=C1Nc2cc(C(=O)N3CCC(N4CCCCC4)CC3)ccc2S/C1=C\c1ccccc1`: “inactive”; for `COc1ccc(-c2nc(CN3CCC(C(=O)NCc4ccccc4)CC3)c(C)o2)cc1OC`: “inactive”. With `CCN(C(=O)Cn1c(=O)nc(-c2ccccc2)c2cc(Cl)ccc21)c1cccc(C)c1`, the Potency result is “inactive”. With `Oc1ccccc1-c1nc(/C=C/c2ccc(F)cc2)no1` the entry was “inactive”; with `NNC(=O)c1cnn(-c2ccccc2)c1C(F)(F)F`, “inactive”. For `CCOC(=O)c1c(C)[nH]c2c1-c1ccccc1C(=O)C2=O`, the Potency was 1.26 µM (active). `COc1ccc(CS(=O)/C(Cl)=C(/Cl)C(=O)Nc2ccc(OC)nc2)cc1` (configuration not stated): the Potency was 14.1 µM (active).

In the case of `COC(=O)c1ccc(-c2noc(CN(Cc3ccccn3)CC3CCCO3)n2)cc1` (configuration not stated), the Potency entry was “inactive”. `OC(c1ccc(Cl)cc1)c1ncc(-c2ccc(Cl)cc2)[nH]1` (configuration not stated): the Potency is 11.2 µM (active). For `CCOC(=O)N1CCc2c(sc3c2C(=O)NC(c2ccccc2F)N3)C1` (configuration not stated), the Potency entry was “inactive”.

Regarding `CN1CCN(/[N+]([O-])=N/Oc2ccc([N+](=O)[O-])cc2[N+](=O)[O-])CC1`, the Potency result is “inactive”. `CN(CCC#N)c1ccc(C=O)cc1`: the Potency result is “inactive”. In the case of `CCCOc1ccc(C(=O)C(CCC(CNCC)C(=O)c2ccc(OCCC)cc2)CNCC)cc1` (configuration not stated), the Potency is 3.16 µM (active). On to `CCC(C)Cn1c(O)cc2nn(-c3nc4ccccc4s3)c(=O)c-2c1C` (configuration not stated), for which the Potency entry was “inactive”. For the compound `O=C(CC(O)(C(F)(F)F)C(F)(F)F)Nc1ccc(Cl)c(Cl)c1`, the Potency was 10 µM (active). Regarding `CCc1ccccc1NC(=O)c1ccc2nc(CCc3ccccc3)oc2c1`, the Potency result is “inactive”. Consider `CN(C)c1cccc2ccccc12`, for which the Potency entry is “inactive”. Regarding `COc1cc(Cl)ccc1Nc1ncc(C(=O)N2CCN(c3ccccc3OC)CC2)c2ccccc12`, the Potency result is “inactive”. The same measure for `Cc1cccc(N2CCN(C(=O)c3cc4c(=O)[nH]c5ccccc5c4n3C)CC2)c1C`: “inactive”.
